According to PubChem BioAssay AID1347043 (National Center for Advancing Translational Sciences (NCATS), 2019):
Among all 76,000 compounds or so, about 1,900 (2.5%) were called active. Another 5% or so got no clear call; they are omitted. Calls follow the shape of the dose curve; as a rule, active = well fitted inhibition curve with a large enough effect; inconclusive = small, poorly fitted or top-dose-only effect; inactive = flat fitted curve, though single readings scatter. The list comes from a sample in which actives are over-represented; it also holds similar structures and randomly drawn compounds. Entries that show only a call come without a potency.

Each compound was assayed against Luciferin 4-monooxygenase (Photinus pyralis) (UniProt P08659) (assay: Firefly luciferase inhibition profiling of diverse chemical library using quantitative high-throughput screening). Settings: purified P. pyralis luciferase, luminescence, biochemical; series mostly up to 115 µM.
Chain of Luciferin 4-monooxygenase (Photinus pyralis) (P08659 whole entry, looked up): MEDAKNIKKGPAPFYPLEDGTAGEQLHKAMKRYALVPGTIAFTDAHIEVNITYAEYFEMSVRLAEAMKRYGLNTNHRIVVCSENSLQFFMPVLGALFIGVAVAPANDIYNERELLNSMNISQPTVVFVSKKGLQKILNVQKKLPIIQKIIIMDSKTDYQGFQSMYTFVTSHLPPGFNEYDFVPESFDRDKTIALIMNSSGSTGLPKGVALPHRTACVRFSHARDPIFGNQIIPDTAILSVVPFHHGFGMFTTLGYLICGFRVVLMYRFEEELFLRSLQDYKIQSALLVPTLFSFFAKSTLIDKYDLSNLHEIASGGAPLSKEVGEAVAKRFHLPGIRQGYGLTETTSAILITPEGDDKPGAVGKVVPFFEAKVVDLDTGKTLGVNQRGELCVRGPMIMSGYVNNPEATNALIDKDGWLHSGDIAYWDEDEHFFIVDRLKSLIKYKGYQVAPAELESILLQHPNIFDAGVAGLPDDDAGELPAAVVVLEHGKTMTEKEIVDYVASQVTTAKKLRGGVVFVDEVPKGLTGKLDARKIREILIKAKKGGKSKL
Procedure, shortened: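 FLuc 10nM, D-luciferin 10uM, ATP 10uM, Mg acetate 10mM, Tris acetate pH 7.5, Tween/BSA; cpd qHTS; enzyme added last; CCD luminescence.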
Also: nearly all actives have a fitted effect of over 65% in size.
Potency is read from the fitted curve at half-maximal effect.

Structure (SMILES) | Potency
Cc1cccc(N2C(=O)CSC23CCN(C(=O)C2CCC2)CC3)c1 | inactive
c1ccc(CNC[C@H]2Cn3cc(-c4ccccc4)nc3CO2)cc1 | 63.1 µM (active)
COc1ccc(F)cc1-c1ncc2c(n1)OCCN(CC1CC1)C2=O | inactive
O=C(Cn1cccc1-c1nc(-c2ccc(F)cc2)no1)Nc1cc(F)cc(F)c1 | inactive
COc1ccc(F)cc1CN1CCCC(CO)(CC2CC2)C1 (stereo not given) | inactive
C[C@H]1CN(C(=O)Nc2ccc(F)cc2)C[C@@H]1c1nc(-c2ccccc2)no1 | inactive
CCN(CC)CC[C@H]1CN(C(=O)c2ccc(N(C)C)cc2)CC[C@H]1CC(=O)O | inactive
C[S+](=O)([O-])c1cccc(-c2ncc3c(n2)OCCN(Cc2ccc(F)cc2F)C3=O)c1 | inactive
COc1ccc(NC(=O)Cn2c(C)ccc(NS(=O)(=O)c3ccccc3)c2=O)cc1 | inactive
CN(Cc1ccccc1)Cc1cc(CC2(NCc3ccc(OC(F)(F)F)cc3)COC2)no1 | inactive
Cc1ccc(CNC(=O)c2ccc3c(c2)N(C)C2CCCCN2C3=O)cc1C (stereo not given) | inactive
COc1ccc(CN2CCC3(CC2)CC(=O)c2ccc(Cl)cc2O3)cc1 | inactive
COc1ccc(C(=O)NCCC2CCN(C(=O)Nc3ccc(F)cc3F)CC2)cc1OC | inactive
COc1ccc(CN2C[C@H]3CN(Cc4ccc(NC(C)=O)cc4)CCN3C2=O)cc1 | inactive
O=C(c1ccc2c(c1)[nH]c(=O)n2C1CCC(O)CC1)N1CCc2ccccc2C1 (stereo not given) | inactive
Cc1nn(-c2ccc(C(C)C)cc2)c(C)c1[C@@H]1C=C[C@@H](NC(=S)NCC(C)C)C1 | 7.08 µM (active)
COc1cncc(-c2cccc(COc3ccc4c(cnn4CC[S+](C)(=O)[O-])c3)c2)c1 | inactive
CC(C)NC(=O)N1CCN2C(=O)N(Cc3ccc(F)cc3)C[C@H]2C1 | inactive
O=C(NCCc1ccccc1)c1ccc2c(c1)OCCN(CCC(F)(F)F)C2 | 39.8 µM (active)
Cn1cccc1CN1CCC(N2CCC[S+]2(=O)[O-])CC1 | inactive
COCCNC(=O)[C@@H]1C[C@H](Oc2cccnc2)CN1C(=O)c1ccc(OC)nc1OC | inactive
CC1=C[C@@H](CN2CCOCC2)[C@H](C(C)C)C[C@H]1Cc1nnc(-c2ccc([N+](=O)[O-])cc2)o1 | inactive
CN(C)C[C@@H]1CN(Cc2ccccn2)C[C@H]1NC(=O)c1ccc2cc[nH]c2c1 | inactive
Cc1noc(CC2CCOC3(CCN(C(=O)c4ccc(C#N)cc4)CC3)C2)n1 (stereo not given) | inactive
CN1N=C(C(=O)N2CCC(CCC(=O)Nc3ccc4c(c3)OCCO4)CC2)CCC1=O | inactive

Structure (SMILES) | Potency
Cc1nn(-c2ccc(C(C)(C)C)cc2)c(C)c1[C@@H]1C=C[C@@H](NC(=O)c2ccco2)C1 | 14.1 µM (active)
CCN1CCN(c2ccc(C(=O)NCCCn3ccnc3C(C)C)cn2)CC1 | inactive
COc1cccc(CC(=O)N2CCCn3nc(C)c(-c4ccccc4OCc4ccccc4)c32)c1 | inactive
O=C(c1cc(-c2ccccc2)n[nH]1)N1CC2CC(C1)[C@H]1CCCC(=O)N1C2 (stereo not given in full) | inactive
O[C@H]1CC[C@@H](Cc2cc(-c3ccccc3)on2)O[C@@H]1CNCc1ccccc1 | inactive
CCCc1noc(-c2cn(C3CCN(C(=O)c4ccc(C)s4)CC3)nn2)n1 | inactive
CC(=O)N1CCC(Cc2ccc(C(=O)NC3CC3)cc2)CC1 | inactive
COCCCN(CCC(=O)N1CCC(C)CC1)C(=O)c1cc(C)oc1C | inactive
Cc1nn(Cc2ccccc2)c(C)c1[C@@H]1C=C[C@@H](NC(=O)NC2CCCCC2)C1 | inactive
COc1ccc(CCNC(=O)c2noc(-c3ccc(C)cc3)n2)cc1OC | inactive
O=C1NC2(CCN(Cc3ccccc3)C2)OCc2ccccc21 (stereo not given) | inactive
Cc1nc(-c2ccc(F)cc2)n(Cc2cccc(Cl)c2)c(=O)c1CCO | inactive
COc1ccc(C2Cn3cnc(C(=O)N4CCC(C(=O)Nc5cc(C)cc(C)c5)CC4)c3CO2)cc1 (stereo not given) | inactive
CCC(C)NC(=O)Cc1csc2nc(C)c(-c3cc(C)n(-c4ccc(C(C)C)cc4)n3)c(=O)n12 (stereo not given) | inactive
O=C(NCC1CC1)c1nc2c(o1)CCN(Cc1cccc(F)c1F)CC2 | inactive
COc1ccc(-c2cc(N3CCCC(NC(=O)c4ccsc4)C3)n[nH]2)cc1 (stereo not given) | 14.1 µM (active)
CN(CCCNC1CCC2(CCNCC2)CC1)c1ccccc1 | inactive
O=C1c2cnc(-c3ccc(Cl)cc3)nc2OCCN1Cc1ccccc1 | inactive
COc1ccccc1CN1CCN(C(=O)CCC[C@H]2NC[C@@H]3C[C@H]2CN(Cc2ccccc2)C3)CC1 | inactive
COc1ccccc1C1CCN(Cc2cn(-c3ccccc3)nn2)CC1 | inactive
COCCc1noc(-c2ccc(NC(C)c3ncccc3C)nc2)n1 (stereo not given) | 31.6 µM (active)
Cc1ncoc1C(=O)N1CCCn2ccnc2C1c1ccccc1 (stereo not given) | inactive
O=[N+]([O-])c1cccc(-c2noc([C@@H]3C[C@@H](O)CN3Cc3cccc(OC(F)(F)F)c3)n2)c1 | inactive
Cc1ccc(-c2ccc3nnc(CNC(=O)c4ccccn4)n3n2)cc1 | inactive
OCc1cccc(-c2cc3c(cn2)CN(Cc2ccccc2)CCN3)c1 | 14.1 µM (active)

Structure (SMILES) | Potency
COc1cccc(C(O)c2nc(C(=O)Nc3ccccc3)c(C)o2)c1 (stereo not given) | inactive
Cc1noc(-c2cccc(OC3CN(C(=O)NCCc4ccccc4)C3)c2)n1 | inactive
O=C(CCCc1ccccc1)N1CCC2(CC1)CC(O)CCO2 (stereo not given) | 5.62 µM (active)
CC#CC(=O)N1CCCC(C(=O)Nc2cccc(-c3cccc(C)c3)c2)C1 (stereo not given) | 15.8 µM (active)
CC(C)CN1CCN(C(=O)c2cc3c(s2)CCN(C(=O)c2ccc(Cl)cc2)C3)CC1 | inactive
COc1ccc(NC(=O)c2ccc(CN3C(=O)NC4(CCOCC4)C3=O)cc2)c(OC)c1 | inactive
O=[N+]([O-])c1ccccc1CN1C[C@H](O)C[C@H]1c1nc(-c2ccc(F)cc2)no1 | 50.1 µM (active)
CCCNC(=O)C(NC(=O)c1cccc(OC)c1)C1CCN(C(=O)c2ccccc2F)CC1 (stereo not given) | inactive
CN(C)Cc1cn2c(=O)n(C)cc(-c3cccc(OCc4ccccc4)c3)c2n1 | inactive
O=C(NCc1cccs1)c1ccc2c(c1)OCCN(c1ccccc1)C2 | inactive
Cc1ccc(-c2cn3c(n2)CO[C@@H](CNS(=O)(=O)c2cccs2)C3)cc1 | inactive
COCc1nc(C2CC(NC(=O)c3cc(-c4ccsc4)n[nH]3)C2)cc(=O)[nH]1 (stereo not given) | 28.2 µM (active)
Cc1cccc2c(C3CCN(S(=O)(=O)c4cc(Cl)cc(Cl)c4)CC3)c[nH]c12 | inactive
Cn1cccc1C(=O)NC1CCN(c2cc(-c3ccccc3)[nH]n2)CC1 | inactive
O=C(NCC1CC1)C1CCN(C(=O)c2ncn3c2COC(c2ccccc2)C3)CC1 (stereo not given) | 10 µM (active)
O=C1NCCCCCCN(Cc2ccc3c(c2)CCO3)[C@H]2CCC[C@@H]12 | inactive
O=C(CC1CCCC1)N1CCOc2ccc(CN3CCc4ccccc4C3)cc2C1 | inactive
CN(C)C[C@@H]1CN(C)C[C@H]1NC(=O)c1ccnnc1 | inactive
Cc1nnn2c(C(=O)NC3CC3)cccc12 | 7.08 µM (active)
CCCS(=O)(=O)N1CCCC(Cn2c(C)nc3cccnc32)C1 (stereo not given) | inactive
Cc1cn2nc(C(=O)N3CCC(NC(=O)c4ccc(C#N)cc4)CC3)cc2c(=O)[nH]1 | inactive
CN1CCN(C2CCOC3(CCN(C(=O)c4cccc5[nH]ccc45)CC3)C2)CC1 (stereo not given) | inactive
Cc1ccc(CN2CC[C@@](C)(O)[C@H](N3CCCC3)C2)s1 | inactive
COc1cccc(-c2ccc(F)c(C(N)=O)c2)c1OC | inactive
c1cc(-c2nc3ccncc3[nH]2)ccn1 | inactive

Structure (SMILES) | Potency
Fc1ccc(Nc2nc(-c3ccccc3F)no2)cc1 | 2.82 µM (active)
CN(C)C[C@@H]1CN(C)C[C@H]1NC(=O)c1cc2ccccc2[nH]1 | 39.8 µM (active)
O=C(Nc1ccc([C@@H](O)[C@H]2COCC(=O)N2Cc2ccccc2F)cc1)c1ccccc1 | inactive
CN(Cc1ccccc1)C(=O)C[C@@H]1CCNC[C@@H]1Cc1cc(-c2ccc(C(C)(C)C)cc2)on1 | inactive
Cc1ccc(C(=O)N2CCC(CCC(=O)N3CCc4ccccc4C3)CC2)cc1 | 22.4 µM (active)
COc1ccc(CCC(=O)N2CCC(c3n[nH]c(=O)n3-c3ccc(C)cc3)CC2)cc1 | inactive
CCCNC(=O)CCC1CCN(C(=O)c2ccc(C)cc2)CC1 | 31.6 µM (active)
COC(=O)[C@@H]1Cc2c([nH]c3ccccc23)[C@H]2C[C@@H](NCCN3CCOCC3)C[C@@H](c3ccccc3)N21 | inactive
COc1ccc(-c2cn3c(n2)CO[C@@H](CNCc2ccc(F)c(F)c2)C3)cc1 | 35.5 µM (active)
COc1ccc(C2Cn3cnc(C(=O)N4CCC(C(=O)NC5CCCC5)CC4)c3CO2)cc1 (stereo not given) | inactive
CSc1ccc(CNC(=O)c2cc3c(N4CCCC4)nc(C)cn3n2)cc1 | inactive
CN(C)c1cccc(-c2ncc3c(n2)OCCN(Cc2ccc(F)cc2F)C3=O)c1 | inactive
CCOc1cccc(CNC(=O)c2cc3n(n2)CC(c2ccc(Cl)cc2)OC3)c1 (stereo not given) | inactive
CC[C@H]1CN(C(=O)Nc2ccccc2)CC[C@H]1CC(=O)Nc1ccccc1 | inactive
O=C1c2cnc(-c3ccc(O)c(F)c3)nc2OCCN1Cc1ccccc1 | 22.4 µM (active)
COc1ccccc1Nc1cnc2ccc(-c3ccc(OC)c(OC)c3)nn12 | inactive
O=C(c1ccccc1C1CCNC1)N1CCC(Nc2ncccn2)CC1 (stereo not given) | inactive
CC(=O)NC1(C)CN(Cc2ccc(-c3ccc4c(ccn4C)c3)s2)C1 | 0.316 µM (active)
COc1ccc(S(=O)(=O)N2CCc3c(C(=O)NCc4ccncc4)cccc32)cc1 | inactive
CCOc1ccc(Nc2ncncc2-c2nc(-c3ccccc3)no2)cc1 | inactive
O=C(NCc1ccc(F)c(Cl)c1)C1CCN(C(=O)c2ncn3c2COC(c2ccccc2)C3)CC1 (stereo not given) | 11.2 µM (active)
COc1ccc(C(=O)NCc2nnc3ccc(-c4ccc(C)cc4)nn23)cc1F | inactive
CN(CCc1cn[nH]c1)c1ccc(-c2nc(-c3ccccc3F)no2)cn1 | 0.631 µM (active)
Cc1ccc(C(=O)Nc2ccc3ncnc(N4CCCCC4)c3c2)s1 | inactive
COCc1nncn1C1CCN(C(=O)c2ccccc2F)CC1 | inactive
